Article PMC12136788
Over roughly 5,800 sequences, “enrichment r” has its median near 0.68; the highest 2% begin near 11. A selection follows.

B1: ENSG00000124766:be:win_1851|3pUTR|ENSG00000124766|bound_else_gene|NA|bound_elsewhere_windowed (ssRNA)
RNA: GGGAGUUCUACAGUCCGACGAUCAGAGACUUGAAGGAGUCUCCCCCUUCCUGCAUCACCACCUUGGUUUUGUUUUAUUUUGCUUCUUGGUCAAGAAAGGAGGGGAGAACCCAGCGCACCCCUCCCCCCCUUUUUUUAAACGCGCAACAGAGGAUUGAGCAUCA
B2: chr9:125236489:125236593:-|3pUTR|ENSG00000044574|msi1_unk|total|mutant (ssRNA)
RNA: GGGAGUUCUACAGUCCGACGAUCUGCCGACACUGAUCUGCCCGUGCUGUAAUAUUGUAAAUACUGGACUCAGGAACUUUUGUCCGGAAAAAAUUGAAAGAACUUAAGUCUCGAAUGUAAUUGGAAUCUUCACCUCAGAGUGGACAACAGAGGAUUGAGCAUCA
B3: chr12:64128047:64128160:+|CDS|ENSG00000196935|unk|FALSE|unique (ssRNA)
RNA: GGGAGUUCUACAGUCCGACGAUCGGCAGCCUGACCAACAUCAGCCGGCACGACUCCCUCAAGAAGAUCGACAGCCCUCCCAUUAGAAGGUCCACGUCAUCAGGGCAAUACACGGGCUUCAAUGACCACAAGCCACUGGACCCACAACAGAGGAUUGAGCAUCA
B4: chr11:30010719:30012678:-|CDS|ENSG00000182255|control|control|control (ssRNA)
RNA: GGGAGUUCUACAGUCCGACGAUCUUUGCUCAAGAAAUUUCGGAGCUCUACUUCUUCUUCCCUGGGGGACAAGUCAGAGUAUCUAGAGAUGGAAGAAGGAGUUAAGGAAUCUCUGUGUGCAAAGGAGGAGAAGUGUCAGGGAAACAACAGAGGAUUGAGCAUCA
B5: chr11:101473508:101473773:-|CDS|ENSG00000137672|control|control|control (ssRNA)
RNA: GGGAGUUCUACAGUCCGACGAUCUCCUCAAAUAAUAUCUGAAGGUCUUUAUGCAAUUGCUGUAGUUUUAAGUUUCUCUAGGAUAGCUUAUAUUUUACCAGCAAAUGAAAGCUUUGGACCUCUGCAGAUAUCACUUGGAAGAACCAACAGAGGAUUGAGCAUCA
B6: ENSG00000092201:stop:overlap|stop_codon|ENSG00000092201|stop_codon|NA|stop_codon (ssRNA)
RNA: GGGAGUUCUACAGUCCGACGAUCUUCCCCGCGUGCCAGCCUUGGUCAUGCAUAGCAGCACCUCUCGCAGUCUCUUCCCGCCCUAGAAGAGGCAACAUCCUUCCCUCCUACUCCGUGGUCACGUCUUGCUGCCCUCCCCUGCCGCAACAGAGGAUUGAGCAUCA
B7: chr8:143915815:143915916:-|3pUTR|ENSG00000178209|msi1|FALSE|unique (ssRNA)
RNA: GGGAGUUCUACAGUCCGACGAUCGCCAGGUGCCUUGGAGGGUCCCAAGCUGGGCCCCAGCCCACCCUCCUGUCUUCCCAGGGUAGCCCGCCUGCCAGUCCUAGCUGCACAGGGCAGCUGGGCCCAACCCUGUCUGUAGAGGGCCAACAGAGGAUUGAGCAUCA
B8: chr1:17067933:17068034:-|3pUTR|ENSG00000117115|msi1|total|mutant (ssRNA)
RNA: GGGAGUUCUACAGUCCGACGAUCACAUAAGGACCCUGGCCUACCCUCCAGCCCAACAGCCAGUUCUGGGUCAGCUGCCAACUCCGGGGUGGUUUGAUUAUCCCAUUGAAAUUCACCAGUGCCUUUGCCAAAGACCCUCUCAUUCAACAGAGGAUUGAGCAUCA
B9: chr22:31279490:31279591:+|3pUTR|ENSG00000182541|msi1|FALSE|unique (ssRNA)
RNA: GGGAGUUCUACAGUCCGACGAUCAGCAGCUUGGGCUGGGAAGAGGUGGUGGCAGAGUCUCAAAGCUGAGAUGCUGAGAGAGAUAGCUCCCUGAGCUGGGCCAUCUGACUUCUACCUCCCAUGUUUGCUCUCCCAACUCAUUAGCAACAGAGGAUUGAGCAUCA
B10: chr1:193029531:193029688:-|CDS|ENSG00000116750|unk|total|mutant (ssRNA)
RNA: GGGAGUUCUACAGUCCGACGAUCUUGAUAUCUUCACUUUUAUAUUUUACCGGUAAUUAAUAAUGCUUGUGCUACUCAAGCCACCGUGAGUGUGUUACUGAACUGUACCCACCAGGAUGUCCAUUCCGGCGAGACAUUAUCAGACAACAGAGGAUUGAGCAUCA
B11: ENSG00000099250:stop:overlap|stop_codon|ENSG00000099250|stop_codon|NA|stop_codon (ssRNA)
RNA: GGGAGUUCUACAGUCCGACGAUCCAAUUCACGGAGAAAUGUGGUCAUCUGGAAAAGGAGUCUGCUCCCUGGAUGCGAAUCUGUAGCCUGGAUUCUGGAAGGCGAUGCUGAUUUAGGAGGUGGAGUGAAUGGAGAAUUGAAAAGCAACAGAGGAUUGAGCAUCA
B12: chr12:10081268:10081413:-|three_prime_utr|ENSG00000150048|control|control|control (ssRNA)
RNA: GGGAGUUCUACAGUCCGACGAUCUCAGUACUACCAGCUCUCCAAUACUGGUCAAGACACCAUUUCUCAAAUGGAAGAAAGAUUAGGAAAUACGUCCCAAGAGUUGCAAUCUCUUCAAGUCCAGAAUAUAAAGCUUGCAGGAAGCAACAGAGGAUUGAGCAUCA
B13: chr15:63774837:63774950:-|CDS|ENSG00000103657|unk|total|mutant (ssRNA)
RNA: GGGAGUUCUACAGUCCGACGAUCGUAACAACAUUUCUUAAAGGAGUCACUAUUCCUAAUUCUGGGGCAGACACUUCCGGUCGCCGAUCCGCUUCUGAGUUGCUGCUUGGUUUGGCAGCUCAACGAGGCUCAUUGCGAUAUCUUCAACAGAGGAUUGAGCAUCA
B14: ENSG00000086827:stop:overlap|stop_codon|ENSG00000086827|stop_codon|NA|stop_codon (ssRNA)
RNA: GGGAGUUCUACAGUCCGACGAUCUAAUUCGUGCCUUGUUUCAGAACACAGAAAGAAGAGCAGCUGCCCUUGCUAAAAUUAAAUAGCUCCAUCUUCUUAAGAAAGCUAUGUCUUGAAUAUGUGGAUUCUUCCCUUGGCAUAAUUCAACAGAGGAUUGAGCAUCA

The binders below were run against T1, UNK ZnF1-6 (called full-length) (human, UniProt Q9C0B0 30-357) (assay: nsRBNS (natural sequence RNA bind-n-seq); RBNS binding buffer (assumed for nsRBNS): 25 mM Tris pH 7.5, 150 mM KCl, 3 mM MgCl2, 0.01% Triton X-100, 500 ug/ml BSA, 20 U/ml SUPERase-In, 4 C; UNK is unkempt and MSI1 is Musashi-1; names of the RNAs are library labels; protein concentration not given here; high values mean tight binding).
T1 sequence: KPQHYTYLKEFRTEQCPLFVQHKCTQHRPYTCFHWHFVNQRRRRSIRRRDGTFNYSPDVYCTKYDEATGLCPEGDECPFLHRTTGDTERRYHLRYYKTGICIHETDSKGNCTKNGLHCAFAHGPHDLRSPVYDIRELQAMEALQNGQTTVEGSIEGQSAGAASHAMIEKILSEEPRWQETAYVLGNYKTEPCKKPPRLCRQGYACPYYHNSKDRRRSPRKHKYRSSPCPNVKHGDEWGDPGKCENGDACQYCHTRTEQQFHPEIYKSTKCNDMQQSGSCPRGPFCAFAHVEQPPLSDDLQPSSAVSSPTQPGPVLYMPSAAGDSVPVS
For B1, the binding signal was 0.704 enrichment R. In the case of B2, the binding signal is reported as 0.446 enrichment R. B3 gave a binding signal of 1.28 enrichment R. B4 gave a binding signal of 0.697 enrichment R. In the case of B5, the binding signal is reported as 0.473 enrichment R. In the case of B6, the binding signal is reported as 0.859 enrichment R. B7 was tested, and the binding signal was 1.03 enrichment R. With B8 the binding signal was 0.749 enrichment R. B9 gave a binding signal of 0.852 enrichment R. B10 was tested, and the binding signal was 0.805 enrichment R. B11 showed a binding signal of 0.76 enrichment R. B12 gave a binding signal of 0.413 enrichment R. B13 showed a binding signal of 0.574 enrichment R. Work on B14 yielded a binding signal of 1.49 enrichment R.
